Source: PubChem BioAssay (National Center for Advancing Translational Sciences (NCATS))
A549 tox: Nrf2 qHTS screen for inhibitors: counterscreen for cytotoxicity; A549 ARE-Fluc cells, CellTiter-Fluor viability, 18-24 h; Potency, µM (series often up to 46 µM), without a hit: at the top dose activity change, negative = cytotoxicity, most hits filed as inhibitors; hit rate 0.16% among 390,000; AID 504648, 2011; also: % is scaled to controls: 0 for no effect and ±100 for the full control effect
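A549 ARE_Fluc cells in 5% FBS OPTI-MEM were exposed to compounds in concentration-response for 18-24 h at 37 deg C. Viability was read by CellTiter-Fluor fluorescence (Ex 405/Em 525) after 30 min, before the luciferase read.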
TGFb inhibitor: qHTS for Inhibitors of TGF-b; Potency, µM (titrated, usually from 46.1 µM), without a hit: at the highest dose activity, negative = inhibition, most hits filed as inhibitors; hit rate 1.2% among 410,000; HepG2 CAGA-GFP TGF-b/SMAD3 reporter, GFP fluorescence, 18 h; TGF-beta stimulated, 500 pg/mL final; also: % is scaled to controls: 0 for no effect and ±100 for the full control effect; nearly all actives have a fitted effect of over 65% in size
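Using HEPG2 CAGA-GFP reporter cells at 1000 cells/well, we pinned test compounds, stimulated with recombinant TGF-beta (500 pg/mL final) and measured total well GFP after 18 h.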
S2 tox: Viability Counterscreen for Primary qHTS for Inhibitors of ATXN expression. S2 cells (HEK-293 line with an ATXN2-luciferase reporter) viability, CellTiter-Fluor protease fluorescence, 24 h. Potency, µM (highest dose often 56.7 µM), usual class: cytotoxic. hit rate 0.49% among 400,000. AID 651635, 2014; also: nearly all actives have a fitted effect of over 40% in size
ATXN2 expr inh: Primary qHTS for Inhibitors of ATXN expression | HEK-293 ATXN2-luciferase reporter, luminescence, 24 h | Potency, µM (series often up to 57 µM), inactives show top-dose activity change, negative = inhibition, usual class: inhibitors | hit rate 0.72% among 360,000; also: % is scaled to controls: 0 for no effect and ±100 for the full control effect; nearly all actives have a fitted effect of over 55% in size
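qHTS (up to 57 uM final) was run with 24 h compound exposure of reporter cells at 37 °C. Each well was multiplexed: SteadyGlo luminescence measured ATXN2-luciferase expression after a fluorogenic Gly-Phe-AFC viability readout (25 uM final).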
HepG2 viability: qHTS for Inhibitors of TGF-b: Cytotox Counterscreen; Potency, µM (doses to about 46.1 µM), without a hit: top-dose activity change, negative = cytotoxicity, most hits filed as cytotoxic; HepG2 CAGA-GFP viability, ATP luminescence, 18 h; hit rate 0.76% among 410,000
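CellTiter-Glo luminescence gave cytotoxicity after 18 hours at 37 degrees C. The cells were HepG2 CAGA-GFP in 1% FBS DMEM, stimulated with 500 pg/mL TGF-beta after compound addition. %Activity was normalised to no-cell wells (complete cell-killing) and DMSO (no toxicity), and curves were fitted and classified.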
Nrf2 block: Nrf2 qHTS screen for inhibitors; A549 ARE-Fluc reporter, luciferase luminescence, 18-24 h; Potency, µM (series often up to 46 µM), for inactives: top-dose activity change, negative = inhibition, hits mostly inhibitors; hit rate 2.1% among 360,000; AID 504444, 2011; also: % is scaled to controls: 0 for no effect and ±100 for the full control effect; nearly all actives have a fitted effect of over 60% in size
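Two sequential reads on A549 ARE_Fluc cells exposed to compound for 18-24 h: a CellTiter-Fluor fluorescence read for viability, then a luciferase luminescence read for Nrf2/ARE activity.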
Active calls of the source: *; [ ] = remark or other dose. Compounds with a hit are over-represented: about 3.8% of the library has one in this group of screens. Calls follow the shape of the dose curve; as a rule, active = well fitted curve in the direction sought with a large enough effect; inconclusive = small, poorly fitted or top-dose-only effect, or another doubt; inactive = no such curve, though single readings can be large; an effect the other way counts as inactive or inconclusive. Potency is read from the fitted curve at half-maximal effect.

How did CNC1CCC(N(Cc2cccc(-c3ccncc3)c2)C(=O)c2sc3ccccc3c2Cl)CC1 (centres undefined) do in these assays?
ATXN2 expr inh: 24µM*

What do the screens show for `COc1ccccc1/C=C/c1nc2ccccc2[nH]1`?
TGFb inhibitor: 0%; HepG2 viability: 8.9µM*

Results for COc1ccc(NC(=O)Cn2c(=O)n(Cc3ccco3)c(=O)c3sc4ccccc4c32)cc1Cl ?
A549 tox: -1%; TGFb inhibitor: 20%; S2 tox: inactive; ATXN2 expr inh: -3%; HepG2 viability: -8%; Nrf2 block: 2%

How did COc1ccc(C(=O)c2cc([N+](=O)[O-])ccc2N2CCCC2)cc1 do in these assays?
A549 tox: inconclusive; TGFb inhibitor: -23%; S2 tox: inconclusive; ATXN2 expr inh: -27%; HepG2 viability: 5%; Nrf2 block: inconclusive

Results for CC1CCc2nc3ccccc3c(C(=O)OCC(=O)NC3CCS(=O)(=O)C3)c2C1 (centres undefined) ?
A549 tox: -1%; TGFb inhibitor: inconclusive; S2 tox: inactive; ATXN2 expr inh: -1%; HepG2 viability: 1%; Nrf2 block: 6%

How did Cc1cc(C)nc(N/N=C/c2sccc2C)n1 do in these assays?
A549 tox: -1%; TGFb inhibitor: -7%; S2 tox: inactive; ATXN2 expr inh: 30%; HepG2 viability: -50%; Nrf2 block: 7%

How did NC(=O)CC(NC(=O)Cc1ccc(Br)cc1)c1ccc(NC2CCCCCCC2)c([N+](=O)[O-])c1 (centres undefined) do in these assays?
A549 tox: inconclusive; TGFb inhibitor: 0%; S2 tox: inconclusive; ATXN2 expr inh: inconclusive; HepG2 viability: 4%; Nrf2 block: inconclusive

Results for N#CN1CCC(NC(=O)c2cccc(F)c2)CC1 ?
A549 tox: -2%; Nrf2 block: 4%

Results for Cc1ccccc1N1CCN(C2CCCN(C(=O)c3cnsn3)C2)CC1 (centres undefined) ?
A549 tox: 1%; TGFb inhibitor: -6%; S2 tox: inactive; ATXN2 expr inh: 5%; HepG2 viability: 2%; Nrf2 block: -9%

What do the screens show for `Cc1ccc(NC(=O)c2cc(S(=O)(=O)N3CCOCC3)cs2)cc1`?
A549 tox: 2%; TGFb inhibitor: -9%; S2 tox: inactive; ATXN2 expr inh: -14%; HepG2 viability: -12%; Nrf2 block: -19%

What do the screens show for `CS(=O)(=O)c1ccc(C(=O)OCC(=O)NC(=O)NC2CCCCC2)cc1[N+](=O)[O-]`?
A549 tox: 3%; TGFb inhibitor: 4.5µM*; HepG2 viability: 6.3µM*; Nrf2 block: inconclusive

How did O=C(CSc1nnc(-c2ccccc2Br)n1-c1ccccc1)c1ccc(F)cc1 do in these assays?
A549 tox: inconclusive; TGFb inhibitor: -14%; S2 tox: inactive; ATXN2 expr inh: -16%; HepG2 viability: -31%; Nrf2 block: 18µM*

Results for CCOC(=O)c1sc(NC(=O)c2ccc(S(=O)(=O)N3CCCCC3)cc2)nc1-c1ccccc1 ?
A549 tox: -5%; TGFb inhibitor: -29%; S2 tox: inactive; ATXN2 expr inh: -23%; HepG2 viability: 12%; Nrf2 block: 23µM*

How did COc1cc(OC)c2c(-c3cccc(-c4ccc(CO)cc4)c3)cc(=O)oc2c1 do in these assays?
A549 tox: inconclusive; TGFb inhibitor: 5µM*; S2 tox: inactive; ATXN2 expr inh: inconclusive; HepG2 viability: -4%; Nrf2 block: inconclusive

How did COc1ccc(NC(=O)CCCS(=O)(=O)c2nc(-c3ccccc3OC)cc(C(F)(F)F)n2)c(OC)c1 do in these assays?
A549 tox: 6%; TGFb inhibitor: -11%; S2 tox: inactive; ATXN2 expr inh: 6%; HepG2 viability: -5%; Nrf2 block: -1%[9.27 µM]

Results for CCCC(NCC(O)COc1ccc(-c2ccccc2)cc1)c1ccccc1 (centres undefined) ?
A549 tox: inconclusive; TGFb inhibitor: inconclusive; S2 tox: inconclusive; ATXN2 expr inh: 19µM*; HepG2 viability: -110%; Nrf2 block: inconclusive

What do the screens show for `CN(C(=O)Cc1c[nH]c2ccccc12)C(C(=O)Nc1ccc2c(c1)OCO2)c1ccccc1` (centres undefined)?
A549 tox: inconclusive; TGFb inhibitor: inconclusive; S2 tox: inactive; ATXN2 expr inh: 17%; HepG2 viability: 5%; Nrf2 block: 23µM*

How did C=CCn1c(SCC(=O)Nc2sccc2C(N)=O)nc2ccccc2c1=O do in these assays?
A549 tox: -25%; TGFb inhibitor: 7%; S2 tox: inactive; ATXN2 expr inh: -12%; HepG2 viability: -2%; Nrf2 block: 26µM*

Results for CCOC(=O)Cc1csc(NC(=O)CSc2ncnc3c2cnn3-c2ccccc2Cl)n1 ?
A549 tox: -7%; TGFb inhibitor: inconclusive; S2 tox: inactive; ATXN2 expr inh: -18%; HepG2 viability: -4%; Nrf2 block: 21µM*

What do the screens show for `COc1cccc(C(C)NC(=O)Cc2cccs2)c1` (centres undefined)?
A549 tox: 1%; TGFb inhibitor: 8%; S2 tox: inactive; ATXN2 expr inh: 2%; HepG2 viability: 10%; Nrf2 block: -20%

Results for CCN(CC)S(=O)(=O)c1cc(-c2nnc(-c3ccc(Br)cc3)o2)ccc1Cl ?
A549 tox: -22%; TGFb inhibitor: -7%; S2 tox: inactive; ATXN2 expr inh: -19%; HepG2 viability: 1%; Nrf2 block: 21µM*

What do the screens show for `Cc1cccc(NC(=O)CSc2nnc(-c3cc(C)[nH]n3)n2N)c1`?
A549 tox: -1%; TGFb inhibitor: 3%; S2 tox: inactive; ATXN2 expr inh: 2%; HepG2 viability: 1%; Nrf2 block: 1%

How did Cc1cc(O)c(C(=O)/C=C/c2cccc([N+](=O)[O-])c2)c(=O)o1 do in these assays?
A549 tox: 2%; TGFb inhibitor: -11%; S2 tox: inactive; ATXN2 expr inh: -4%; HepG2 viability: -6%; Nrf2 block: 5%

Results for CC1=NN(c2ccccc2)C(=O)/C1=C/C=C/C=C/N(C)C ?
A549 tox: 10µM*; TGFb inhibitor: 13%; S2 tox: 14µM*; ATXN2 expr inh: inconclusive; HepG2 viability: -6%; Nrf2 block: inconclusive
